This note sets out measurements from PubChem BioAssay (Tox21).

Records with an inconclusive call do not appear. Active and inactive are the calls of the source. Calls come from the whole dose curve; as a rule, active = well fitted activation curve with a large enough effect in the signal ratio in the repeat runs (not every such curve was filed as active); inconclusive = weak or mixed curves, or effect the other way; inactive = flat fitted curve, though single readings scatter; the % refers to the signal ratio.

The assay in a line: qHTS assay to identify small molecule agonists of the endoplasmic reticulum stress response signaling pathway (AID 1159516). The note with it: ESRE-bla HeLa, ER stress beta-lactamase reporter, 5 h; series mostly up to 61 µM. The procedure, abridged:
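Read-out is beta-lactamase cleavage of a FRET substrate (405 nm excitation; 460 and 530 nm emissions) in ESRE-bla HeLa cells after a 5 hr compound exposure at 37 C. Substrate incubation ran 2 hr at room temperature.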
(Quantitative high-throughput screening tests each substance at several concentrations.)
Consider `CN(CC1(C)CCCO1)S(=O)(=O)c1ccc(Cl)c(S(N)(=O)=O)c1` (stereo not given), for which the outcome was inactive.

Turning to `OCc1ccccc1O`, the call was inactive.

As to `CN1C(=O)CC(c2ccccc2)C1=O` (stereo not given), the compound was called inactive.

On to `Cc1c(C(=O)NCCO)[n+](=O)c2ccccc2n1[O-]`, for which the outcome was inactive.

Take `O=S(=O)(O)C(F)(F)F`: the outcome was inactive.

For the compound `CCCCC1CCC(=O)O1` (stereo not given), the compound was called inactive.

With `CCOc1ccc(NC(N)=O)cc1`, the compound was classed as inactive.

Regarding `NC/C=C/C(=O)O`, the outcome was inactive.

For the compound `CCCCCCCCCC#N`, the compound was classed as inactive.

For `CCCCC(=O)O[C@]1(C(=O)CO)[C@H](C)C[C@H]2[C@@H]3CCC4=CC(=O)C=C[C@]4(C)[C@@]3(F)[C@@H](O)C[C@@]21C`, the compound was classed as inactive.

Consider `CCCCc1ccc2nc(NC(=O)OC)[nH]c2c1`, for which the call was inactive.

`O=C(O)c1ccccc1Nc1cc(Cl)ccc1C(=O)O`: the result was inactive.

For the compound `CCCCCOc1ccc(C2SC(=O)NC2=O)cc1OCC` (stereo not given), the outcome was inactive.

`CC(C)CC(=O)OCc1ccccc1`: the compound was classed as inactive.

As to `CC/C=C\CCOC(=O)C(C)C`, the compound was called inactive.

With `CN(CCCN1c2ccccc2CCc2ccccc21)CC(=O)c1ccc(Cl)cc1`, the outcome was inactive.

With `CCNCCO`, the result was inactive.

With `CCCCNc1ccc(C(=O)OCCN(CC)CC)cc1`, the result was inactive.

Turning to `CCOC(=O)NCCC[Si](OCC)(OCC)OCC`, the outcome was inactive.

`Cc1ccc([N+](=O)[O-])c(N)c1`: the compound was classed as inactive.

Regarding `N#Cc1ccc(C(c2ccc(C#N)cc2)n2cncn2)cc1`, the compound was classed as inactive.

With `O=C1CCC(C2CCCCC2)CC1`, the result was inactive.

With `NC(=O)NS(=O)(=O)c1ccc(Cl)cc1`, the call was inactive.

Turning to `CCCCCCCCOC(=O)CCCCCCCCC(=O)OCCCCCCCC`, the outcome was inactive.

As for `OCCN(CCO)c1ccccc1`, the compound was classed as inactive.
